High-throughput results deposited in PubChem by National Center for Advancing Translational Sciences (NCATS).
Most compounds without a hit are left out; they make up all but 12% or so of the library.
SARS PLpro yeast: qHTS of Yeast-based Assay for SARS-CoV PLP | Potency, µM (doses to about 32.9 µM), for the others: top-dose activity, positive = growth rescue, most hits filed as activators | 330,000 tested, 0.19% active | S. cerevisiae expressing SARS-CoV PLpro, growth rescue; note: potency is the fitted concentration of half-maximal effect; 0% is about no effect; nearly all actives have a fitted effect of over 55% in size
Shiga inhibitor: A qHTS for Small Molecule Inhibitors of Shiga Toxin; Vero cells, Shiga toxin protein synthesis inhibition reporter; inhibition, % at 38.7 µM; 290,000 tested, 9.2% active; in the data active = inhibition mostly above about 28%, no sharp cut-off; inactive = mostly below about 43%; note: 0% is about no effect
NS1 inh: qHTS Assay for Inhibitors of Influenza NS1 Protein Function. Potency, µM (series often up to 46.1 µM), for inactives: at the highest dose activity, positive = more growth. 270,000 tested, 0.4% active. AID 2326, 2010; note: potency is the fitted concentration of half-maximal effect; actives are rising curves; nearly all actives have a fitted effect of over 50% in size
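S. cerevisiae expressing influenza A NS1, grown in glucose, washed, then diluted 1:100 into pH 6.0 -URA galactose medium with 23 nl compound. Growth recovery read as OD600; NS1-free strain serves as control.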
Cycloheximide cs: Cycloheximide Counterscreen for Small Molecule Inhibitors of Shiga Toxin; AID 2314, 2010; 300,000 tested, 12% active; max response, %; cell reporter, cycloheximide protein synthesis inhibition counterscreen; in the data active = max response mostly above about 13%, no sharp cut-off; inactive = mostly below about 14%; note: read at 38.3 µM for the half of the compounds with a filed dose; 0% is about no effect
* hit, by the source's call; ? = inconclusive; / = not tested or not shown; [ ] = another dose, or the depositor's remark. Unless noted, calls come from the whole dose curve.

SMILES	SARS PLpro yeast	Shiga inhibitor	NS1 inh	Cycloheximide cs
O=C(CCNS(=O)(=O)c1c(Cl)cccc1Cl)OCC(=O)c1ccccc1	21%	-43	-1%	11
Cc1cc(OCc2cc(C(=O)N(C)C3CCOCC3)no2)cc(C)c1Cl	-14%	126*	-48%	86*
CC(C)CCNC(=O)CCCCn1c(=O)[nH]c2ccsc2c1=O	-1%	-12	/	-2
CCOc1ccc(C2C(C(=O)c3cccs3)=C(O)C(=O)N2CCN2CCOCC2)cc1 (stereo not given)	2%	25*	0%	28*
CCOc1ccc(N(CC(=O)N2CCOCC2)S(=O)(=O)c2ccc(Cl)cc2)cc1	-8%	-15	-19%	-6
CCCNC(=O)[C@H](Cc1c[nH]c2ccccc12)NC(=O)c1ccccc1Cl	26%	9	10%	25*
Cc1ccc(-c2noc(C3CCCN(C(=O)C4CCCCC4)C3)n2)o1 (stereo not given)	0%	66	-7%	24*
Cc1cc(N(C)N)nc(NC(=O)NS(=O)(=O)c2ccccc2Cl)n1	0%	21	10%	16*
COc1ccccc1N1CCN(/N=C(\C)c2ccccc2O)CC1	0%	34*	5%	32*
COc1ccc([N+](=O)[O-])cc1C(=O)Nc1ccc(Cc2ccncc2)cc1	0%	30	-1%	13*
CC(C)(C)N1CC(COc2ccccc2)OC1=O (stereo not given)	-7%	23	-20%	21*
CN(C(=O)c1cccnc1)c1nnc(-c2cnccn2)s1	0%	45	4%	27*
O=C(COc1ccc(Cl)cc1)Nc1ccc2c(c1)nc1n2CCOC1	-2%	-5	-3%	16
COC(=O)C(Cc1ccc(O)cc1)NC(=O)CCNC(=O)c1ccco1 (stereo not given)	1%	-2	6%	-3
CCCNC(=O)NC(=O)COC(=O)CNS(=O)(=O)/C=C/c1ccccc1	3%	-9	/	-3
CC1Cc2nc(SCC(=O)Nc3ccc4c(c3)OCCO4)n(C)c(=O)c2S1 (stereo not given)	-10%	18	-35%	9.0*
CCOC(=O)c1ccccc1NC(=O)CN(c1ccc(OCC)cc1)S(C)(=O)=O	0%	-14	-3%	-1
CCOC(=O)c1ccccc1NS(=O)(=O)c1ccc(S(=O)(=O)N2CCCC2)cc1	10%	-10	-21%	-1
Cc1cc(C)n(C2CCCCC2OC(=O)CCc2ccccc2)n1 (stereo not given)	2%	-4	-38%	-2
CCNC(=O)c1ccc2c(c1)C1C3CCC(C3)C1C(c1ccccc1)N2 (stereo not given)	-72%	-8	-42%	-2
N=c1n(CC(=O)c2ccc(Br)cc2)c2ccccc2n1Cc1ccccc1	-12%	/	/	/
CN(C)c1ccc(/C=C2/C(=O)NC(=O)N(CCc3ccc(F)cc3)C2=O)cc1	-9%	-9	-16%	-2
O=C(NOC(=O)c1c(F)cccc1Cl)c1ccc(Cl)c(Cl)c1	-3%	46*	-7%	30*
Nc1ccc(O)cc1C(=O)OCC(=O)C12CC3CC(CC(C3)C1)C2	2%	42	2%	20
Cc1ccc(S(=O)(=O)Cc2cc(F)c([N+](=O)[O-])cc2[N+](=O)[O-])cc1	-65%	46*	-103%	22*
SMILES	SARS PLpro yeast	Shiga inhibitor	NS1 inh	Cycloheximide cs
CC(C)(O)[C@@H]1CC[C@@](C)(C2CC[C@]3(C)C2[C@H](O)CC2[C@@]4(C)CC[C@H](O)C(C)(C)C4[C@@H](O[C@H]4O[C@@H](CO)[C@H](O)[C@@H](O)[C@@H]4O[C@@H]4O[C@H](CO)[C@@H](O)[C@H](O)[C@H]4O)C[C@]23C)O1 (stereo in doubt)	7%	/	/	/
O=C(OCC(=O)N1CCCCC1)c1cc2ccccc2cc1O	-5%	48	-32%	24*
Cc1nn(C)cc1/C=N/NC(=O)c1ccc2c(c1)OCO2	0%	26	2%	16*
Cn1c(SCc2ccccn2)nnc1-c1cnccn1	0%	57*	1%	38*
O=C(CN1C(=O)COc2ccccc2C1=O)c1ccc2c(c1)OCCO2	2%	29	2%	28*
O=C(Nc1ccc2c(c1)OCCO2)C1CCCN(S(=O)(=O)c2cccc3nsnc23)C1 (stereo not given)	1%	39	?	24*
Cc1ccc(OCC(O)CN2CCOCC2)c(C)c1 (stereo not given)	-3%	/	20%	31*
COc1ccc(-c2cc3c(=O)n(CC(=O)NCCCc4ccccc4)ncn3n2)cc1	5%	26*	3%	16*
CCOC(=O)[C@H]1[C@H]2COc3ccc(OC)cc3[C@@H]2N2C(=O)CN(Cc3ccccc3)C(=O)[C@@]12C	9%	/	/	/
O=C(c1cc2cc(Cl)ccc2o1)N1CCCC1	-11%	89*	-14%	49*
CC(=O)c1ccc(CC2SC(N)=NC2=O)cc1 (stereo not given)	8%	/	14%	6
S=C(NCCCc1ccccc1)NCc1ccccc1	10%	25*	-67%	26*
CC(C)C(C)NC(=O)CN1C(=O)NC(c2ccccc2)(c2ccccc2)C1=O (stereo not given)	3%	4	18%	1
O=C(CSc1nnc2ccc(-c3ccccn3)nn12)Nc1ccc(F)cc1F	-4%	/	/	/
OC[C@H]1O[C@@H](n2cnc3c(Nc4ccccc4)ncnc32)[C@H](O)[C@@H]1O	-1%	108*	-2%	27
CN(C)S(=O)(=O)c1ccc(S(=O)(=O)NCc2cccs2)cc1	3%	-8	-5%	-1
COc1cccc(NC(=O)Nc2ccc3nsnc3c2)c1	-16%	97*	-33%	31*
CC#CCCCC(=O)Nc1cccc(C(=O)O)c1	2%	82*	17%	25*
COc1cc(CNC(=O)c2ccc3oc(C(C)C)nc3c2)cc(OC)c1	-1%	15	-9%	14*
O=C(COc1cccc(Cl)c1Cl)NC1CC1	-1%	/	/	/
O=C(COc1ccccc1Br)NC(=O)NC1CCCC1	2%	/	/	/
C=CCOc1cccc(/C=C2\C(=O)N(Cc3ccc(C)cc3)C(C)=C2C(=O)OC)c1	-4%	-12	11%	-1
O=C(NCc1ccccc1)C1CCCN(C(=O)c2ccc(F)cc2)C1 (stereo not given)	-1%	/	/	/
O=C(NCc1ccccc1)c1ccc(S(=O)(=O)NCc2ccco2)cc1	3%	53*	8%	38*
Cc1ccc(C(=O)NCCOc2cccc(C)c2)cc1	22%	83*	-7%	37*
SMILES	SARS PLpro yeast	Shiga inhibitor	NS1 inh	Cycloheximide cs
C=CCNc1nc(N)c(C(=O)Nc2cc(C)on2)s1	-6%	38*	-9%	19*
Cc1ccc(C2(C)NC(=O)N(CC(=O)Nc3ccc(-c4nc5ccc(C)cc5s4)cc3)C2=O)cc1 (stereo not given)	0%	85*	-46%	54*
O=C(Nc1ccccc1)N1CCCc2ccccc21	16%	26*	-4%	13
CC(C)CC(NC(N)=O)C(=O)OCC(=O)N(Cc1ccccc1)Cc1ccccc1 (stereo not given)	-4%	3	/	1
COC(=O)c1ccc2[nH]c(CO)c(-c3ccccc3)c2c1	-6%	3	9%	6
O=C(c1ccco1)N1CCN(C(=O)c2ccc(Cn3cc(Br)cn3)o2)CC1	4%	-13	1%	-3
COC(=O)c1ccc(/C=C/C(=O)c2cccc(OC)c2)cc1	15%	52*	-9%	70*
NS(=O)(=O)c1cccc(NC(=O)Cn2nc(C(=O)O)c3ccccc3c2=O)c1	-1%	-10	5%	-2
NC(=O)NC(=O)COC(=O)CCSc1ccccc1	0%	3	/	-2
Cc1ccc(C(=O)OCCn2cc(C#N)c(=O)[nH]c2=O)cc1	0%	-12	-1%	10
Cc1ncn(-c2ccccc2O)c1C	/	/	0%	/
CSc1nc(N)c2ncn([C@@H]3O[C@H](COP(=O)(O)OP(=O)(O)O)[C@H](O)[C@H]3O)c2n1	/	/	4%	/
O=C(NCC1CCCO1)c1cn(Cc2ccccc2)nc1-c1ccc(Cl)cc1 (stereo not given)	-7%[6.58 µM]	/	/	/
